Assay results from ChEMBL document CHEMBL1157539, “Thousands of chemical starting points for antimalarial lead identification” (Nature, 2010).

system: Plasmodium falciparum; assay: GSK_TCMDC: Inhibition of Plasmodium falciparum 3D7 in whole red blood cells, using parasite LDH activity as an index of growth. Test compounds present at 2uM; type: functional

Row | Compound | Inhibition [%]
1 | CC(C)[C@H](NC(=O)c1ccc(O)c(-c2cccc(C(F)(F)F)c2)c1)C(=O)NCCN1CCCCC1 | 99
2 | COc1cc(NC(=O)/C=C/c2cccc3cc[nH]c23)ccc1OCCN(C(C)C)C(C)C.Cl | 99
3 | NCc1ccc(CNCc2ccc(-c3ccc(-c4nc5cc(F)ccc5[nH]4)cc3)cc2)cc1.O=C(O)C(F)(F)F | 100
4 | CC(C)CCNC(=N)Nc1ccc(OCCCOc2ccc(NC(=N)NCCC(C)C)cc2)cc1 | 100
5 | O=C(O)C(F)(F)F.c1ccc(CNCc2ccc(-c3cccc(-c4nc5ccccc5[nH]4)c3)cc2)cc1 | 100
6 | O=C(Cc1ccccc1)NC(c1ccccc1)c1ccc2cccnc2c1O (stereo not drawn) | 89
7 | Fc1ccc2[nH]c(-c3cccc(-c4cccc(CNCC5CCCO5)c4)c3)nc2c1.O=C(O)C(F)(F)F (stereo not drawn) | 99
8 | COc1ccc(O)c(C(=O)c2cc(C#N)c(=O)n(-c3ccc(Oc4ccccc4)cc3)c2)c1 | 97
9 | O=C(NCCN1CCC(NC(=O)c2ccc(-c3ccccn3)s2)CC1)c1ccc(Cl)c(Cl)c1.O=C(O)C(F)(F)F | 97
10 | N#CC1(c2ccccc2)CCN(c2nc(NCCCN3CCCC3=O)nc(N3CCCC4CCCCC43)n2)CC1 (stereo not drawn) | 95
11 | O=C(/C=C/c1ccc(Cl)c(Cl)c1)NCCCCCCN1CCCN(C(=O)Nc2ccc(Cl)c(Cl)c2)CC1 | 100
12 | CCC(=O)NC(c1ccco1)c1cc(Cl)c2cccnc2c1O (stereo not drawn) | 89
13 | Cl.c1ccc2cc(CNCCCN3CCN(CCCNCc4ccc5ccccc5c4)CC3)ccc2c1 | 100
